Among all 210,000 compounds or so, about 5,900 (2.8%) were called active. Entries that show only a call come without a potency. Inconclusive results (about 5%) are left out. Calls come from the whole dose curve; as a rule, active = well fitted activation curve with a large enough effect; inconclusive = small, poorly fitted or top-dose-only effect; inactive = no such curve, though single readings can be large or run the other way. The sample as a whole holds a higher share of actives than the screen did.
Potency is the fitted concentration of half-maximal effect.

The nature of this test: qHTS Assay for Enhancers of SMN2 Splice Variant Expression. Note: nearly all actives have a fitted effect of over 55% in size. The conditions noted are these: HEK293 SMN2-luciferase splicing reporter, luminescence, 30-36 h; series mostly up to 46.1 µM. The method, boiled down: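 HEK293 cells carry an SMN2 minigene-luciferase reporter in which exon 7 inclusion puts luciferase in frame. Cells were seeded at 2000 cells/well, attached for 10-12 hours, then exposed to compounds for 30-36 hours at 37C before ONE-Glo luminescence.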
In general terms: In qHTS, concentration-response curves come from the screen itself.
Take `CCCOc1cc(C)c(S(=O)(=O)n2nnc3ccccc32)cc1C`: the Potency entry is “inactive”.

Take `OC(COc1ccc2ccccc2c1)CN1CCOCC1` (configuration not stated): the Potency was 14.1 µM (active).

Turning to `CC(C)(C)NC(=O)Cn1cnc2cc([N+](=O)[O-])ccc2c1=O`, the Potency entry was “inactive”.

Regarding `COc1ccc(/C=C/C(=O)N2CCCC2)cc1OC`, the Potency result is “inactive”.

`O=C(Cc1cccc2ccccc12)NCCC1=CCCCC1`: the Potency entry was “inactive”.

In the case of `O=C(Cc1ccc(F)cc1)N/N=C/c1ccc2c(c1)OCO2`, the Potency was 12.6 µM (active).

Regarding `Cc1n[nH]c(C)c1S(=O)(=O)N1CCCC(C(=O)Nc2ccc(Br)cc2)C1` (configuration not stated), the Potency result is “inactive”.

In the case of `CCN(CCCNC(=O)c1cc(Nc2ccc(OC)cc2)nc2ccccc12)c1cccc(C)c1`, the Potency entry is “inactive”.

For `O=C(COc1ccc(Cl)cc1)Nc1ccc(-c2nc3cc(Cl)ccc3o2)c(O)c1`, the Potency result was “inactive”.

With `CC(=O)Nc1cccc(C(=O)Nc2nc(C)cs2)c1`, the Potency entry was “inactive”.

For the molecule `COc1ccc(-c2csc(Nc3ccccn3)n2)cc1`, the Potency is 2.24 µM (active).

Regarding `COc1ccccc1NC(=O)c1sc2nc(C)c(C(=O)Nc3ccc(Cl)cc3)c(-c3ccc(Br)cc3)c2c1N`, the Potency result was “inactive”.

With `COc1cccc(C(=O)NC2=NC(c3ccc(N(C)C)cc3)CC(=O)N2)c1` (configuration not stated), the Potency entry was “inactive”.

For `CCOc1ncccc1C(=O)OCc1cn2cc(Cl)ccc2n1`, the Potency result is “inactive”.

For `Cc1cccc(NC(=O)Cn2c(C(F)(F)F)nc3ccccc32)c1C`, the Potency result was “inactive”.

In the case of `Cc1ccccc1-n1c(=O)c2ccccc2n(Cc2ccc(F)cc2)c1=O`, the Potency entry was “inactive”.

In the case of `CCCC(=O)Nc1ccc(NC(=O)c2sc3ccccc3c2Cl)cc1`, the Potency result was “inactive”.

Regarding `Cn1c(NC(=O)c2ccc3c(c2)OCO3)cc(=O)n(C)c1=O`, the Potency result was “inactive”.

`CCn1cc(C(=O)N(C)Cc2ccccc2)c(=O)c2cc(S(=O)(=O)N3CCCCCC3)ccc21`: the Potency entry was “inactive”.

On to `CCc1nc2nc(C)cc(Nc3ccc(F)c(Cl)c3)n2n1`, for which the Potency entry is “inactive”.

With `CCOc1ccc(-c2nnc(-c3ccco3)o2)cc1`, the Potency is 1.12 µM (active).

For the molecule `COc1ccc(-n2c(=O)c3sc4ccccc4c3n(CC(=O)Nc3cccc(C)c3)c2=O)cc1`, the Potency entry is “inactive”.

In the case of `Cc1cccc(C(CC(=O)NCC2(c3ccccc3)CCCC2)c2ccccc2)c1O` (configuration not stated), the Potency entry was “inactive”.

For `CC1=C(C(=O)OCC(C)C)C(c2ccc(OCc3ccccc3)cc2)N2C(=O)CCSC2=N1` (configuration not stated), the Potency entry is “inactive”.

Consider `COc1cccc2c1cc1c(=O)n(CC(=O)N3CCN(c4ccccc4)CC3)nc(C)n12`, for which the Potency entry is “inactive”.

With `COc1ccc(-c2cn3ccsc3n2)cc1`, the Potency was 15.8 µM (active).

`C/C(Nc1ccc2oc(=O)ccc2c1)=C1/C(=O)CC2[C@@H]1C2(C)C` (some centres not stated): the Potency result is “inactive”.

With `CC(=O)Nc1ccc(-c2csc(NC(=O)Nc3ccccc3)n2)cc1`, the Potency result is “inactive”.

On to `O=C(CSc1cccc[n+]1[O-])c1ccc(Cl)cc1`, for which the Potency result is “inactive”.

In the case of `CCOc1ccccc1CNCc1c(C(=O)O)c(C)n(Cc2ccc(C)cc2)c1C`, the Potency result was “inactive”.

`Cc1ccc(N/N=C2\COC(C)(C)CC2=O)cc1`: the Potency was 11.2 µM (active).

As for `Cc1ccc(/C=N\n2c(-c3ccccc3)n[nH]c2=S)s1`, the Potency result was “inactive”.

For the molecule `O=c1c(-c2ccccc2)coc2c(CN3CCOCC3)c(O)ccc12`, the Potency result is “inactive”.

On to `Cc1ccc(-n2nc(CO)c(C(=O)NCCc3ccccc3)n2)cc1`, for which the Potency result was “inactive”.

Turning to `CCOC(=O)C1CCN(C(=O)CSc2c3c(nc4ccc(Cl)cc24)CCCC3)CC1`, the Potency result was “inactive”.

For `CCC1CCCCN1C(=O)Cn1c(=O)n(CCCCCC(=O)NCc2ccccc2)c(=O)c2sccc21` (configuration not stated), the Potency entry is “inactive”.

In the case of `Brc1ccc(-c2noc(-c3ccccc3)n2)o1`, the Potency is 11.2 µM (active).

Turning to `COc1cc(CN(CC2CCCO2)C(=O)c2ccccc2F)cc(OC)c1OC` (configuration not stated), the Potency result is “inactive”.

Consider `O=C(CN1C(=O)COc2ccccc21)NCCN1CCc2ccccc2C1`, for which the Potency was 7.08 µM (active).

`CCc1cc2c(cc3c(=O)n(CC(=O)NCc4cccc(Cl)c4)nc(CC)n32)s1`: the Potency entry was “inactive”.

On to `COC(=O)c1ccc(NC(=O)c2cccc3c2C(=O)N(C2CCCCC2)C3)cc1`, for which the Potency result was “inactive”.

As to `COc1cccc(OCC(=O)Nc2ccccc2C(N)=O)c1`, the Potency is 11.2 µM (active).

For the molecule `O=c1ccn([C@@H]2O[C@H](COP(=O)(O)OP(=O)(O)OP(=O)(O)O)[C@@H](O)[C@H]2O)c(=O)[nH]1`, the Potency result was “inactive”.

Regarding `O=c1c(O)c(Br)ccc2c(Br)c(O)c(O)c(O)c12`, the Potency result is “inactive”.

`Cc1cc([N+](=O)[O-])ccc1NC(=O)C1CCCO1` (configuration not stated): the Potency entry is “inactive”.

Regarding `Cc1ccc(-c2noc(CSc3nnc(-c4ccc(Cl)cc4)n3C)n2)cc1`, the Potency entry was “inactive”.

As to `Cn1c(-c2ccco2)nc2cc3ccccc3cc21`, the Potency is 2.51 µM (active).

As to `COc1ccccc1CC(=O)Nc1ccc(F)cc1F`, the Potency entry was “inactive”.

Regarding `COc1ccc(/C=C/c2nc(C#N)c(NCc3ccc(F)cc3)o2)cc1OC`, the Potency result is “inactive”.

For `COc1ccccc1/C=C/c1nc(C#N)c(NC(C)c2ccccc2)o1` (configuration not stated), the Potency entry was “inactive”.

Take `CCOc1ccc2nc(SC(CC)C(=O)Nc3cc(C)on3)sc2c1` (configuration not stated): the Potency result is “inactive”.

As to `CCc1ccccc1NC(=O)CSc1nnc(-c2ccncc2)o1`, the Potency entry is “inactive”.

Take `Cc1ccc(C(=O)Nc2ccc(OCc3cc(=O)n4c5c(sc4n3)CCCC5)cc2)cc1`: the Potency entry is “inactive”.

Regarding `CCSc1ccccc1C(=O)Nc1ccc2c(c1)OCO2`, the Potency result is “inactive”.

Regarding `COc1ccc(S(=O)(=O)N(C)C)cc1NC(=O)CSc1ncccn1`, the Potency entry was “inactive”.

As for `CCOc1ccc2nc(N3CCCC(C(=O)Nc4cc(C)ccc4C)C3)sc2c1` (configuration not stated), the Potency is 14.1 µM (active).

Regarding `CCOC(=O)c1c(NC(=O)CCl)sc(C(=O)N(CC)CC)c1C`, the Potency entry is “inactive”.

Take `Cc1ccc(NC(=O)C(Cc2ccccc2)NS(=O)(=O)c2ccc3c(c2)oc(=O)n3C)cc1C` (configuration not stated): the Potency entry was “inactive”.

Regarding `Cc1ccc(-n2nc3cc(C)c(NC(=O)c4cccnc4)cc3n2)cc1`, the Potency result is “inactive”.

`Cc1cc(-n2nc(C)cc2C)n2nc(C)c(-c3ccccc3)c2n1`: the Potency entry is “inactive”.

As for `Cc1ccc(-c2nc3ccccn3c2Nc2c(C)cccc2C)o1`, the Potency entry was “inactive”.

Take `COc1ccc(NC(=O)c2c(C)oc3c2CCCC3)cc1`: the Potency result is “inactive”.

For `CCCCCn1c(CCNC(=O)c2ccc(F)cc2)nc2ccccc21`, the Potency result was “inactive”.

`CCS(=O)(=O)c1ccc2oc(SCC(=O)N3c4ccccc4CC3C)nc2c1` (configuration not stated): the Potency entry was “inactive”.

For `COc1ccc(-c2noc(CCC(=O)N(C)c3ccccc3C)n2)cc1`, the Potency result is “inactive”.

`COc1ccccc1OCCNC(=O)c1cc([N+](=O)[O-])cc([N+](=O)[O-])c1`: the Potency entry is “inactive”.

Take `C/C(=N\NC(=O)c1nc(C)cc(C)n1)c1ccccc1`: the Potency was 11.2 µM (active).

In the case of `O=C(NC1(C(F)(F)F)N=C(c2ccccc2)N(C2CCCCC2)C1=O)c1ccccc1F` (configuration not stated), the Potency entry was “inactive”.

As to `COc1ccc(N(C)C(=O)C2CCN(S(=O)(=O)c3cc(Br)cc4c3N(C(C)=O)CC4)CC2)cc1`, the Potency result was “inactive”.

In the case of `Cc1cc(C)c2oc(C(=O)Nc3ccc(S(=O)(=O)N4CCCCCC4)cc3)cc(=O)c2c1`, the Potency entry is “inactive”.

With `CCOC(=O)c1ccc(-c2ccc(C(=O)Nc3cccnc3)o2)cc1`, the Potency was 6.31 µM (active).

In the case of `O=C1C(C=NCC2CCCO2)=C(O)c2ccccc21` (configuration not stated), the Potency is 11.2 µM (active).

For `Cc1csc(SCC(=O)Nc2sccc2C#N)n1`, the Potency was 12.6 µM (active).

Turning to `CCOc1ccc(N(Cc2ccccc2)C(=O)c2nc(S(C)(=O)=O)ncc2Cl)cc1`, the Potency entry was “inactive”.

`COc1cc(CNCCSc2nnnn2C)ccc1OCc1ccc(Cl)cc1Cl`: the Potency result is “inactive”.

Take `Cc1occc1C(=O)Nc1nnc(C2CCCCC2)s1`: the Potency entry was “inactive”.

As for `COc1cc(C(=O)N(Cc2ccc(C(C)C)cc2)C2CCS(=O)(=O)C2)cc(OC)c1OC` (configuration not stated), the Potency result is “inactive”.

Turning to `CC(=O)c1sc(NC(=O)C2=NN(c3ccccc3)C(=O)CC2)nc1C`, the Potency entry was “inactive”.

On to `COc1ccc(-c2nc3ccccc3o2)cc1NC(=O)c1cc([N+](=O)[O-])ccc1N1CCOCC1`, for which the Potency result is “inactive”.

With `S=c1[nH]nc(-c2cccnc2)n1/N=C/C(Cl)=C\c1ccccc1`, the Potency is 12.6 µM (active).

Take `Cc1cnc(NC(=O)CSc2c(Cl)cccc2Cl)s1`: the Potency entry is “inactive”.

On to `Cc1ccc2cc3cc(C(=O)N4CCCCCC4)oc3nc2c1`, for which the Potency was 5.01 µM (active).

Consider `COc1ccc(C(=O)CSc2nccc(=O)[nH]2)cc1`, for which the Potency result was “inactive”.

Take `COc1ccc(NC(=O)c2ccc3oc(=O)c(S(=O)(=O)c4ccc(F)cc4)cc3c2)c(OC)c1`: the Potency entry is “inactive”.

For the molecule `O=C(Nc1nnc(Cc2ccccc2)s1)c1cnccn1`, the Potency result was “inactive”.

Consider `O=C(Nc1ccc2c(c1)OCCO2)C1CCCN(c2ncccn2)C1` (configuration not stated), for which the Potency was 3.98 µM (active).

For `O=C(Nc1nnc(SCc2ccccc2)s1)c1ccco1`, the Potency result is “inactive”.

For the molecule `Cc1ccc2nc(CNC(=O)c3ccccc3)[nH]c2c1`, the Potency is 11.2 µM (active).

Consider `Cc1c(O)cc(O)c2c(=O)c(-c3ccc(O)cc3)coc12`, for which the Potency result is “inactive”.

On to `COC(=O)c1ccc(OC)c(Cn2c(=O)n(Cc3ccccc3)c(=O)c3c2c2cc(OC)ccc2n3C)c1`, for which the Potency entry is “inactive”.

With `Cc1ccc(NS(=O)(=O)c2ccc3c(c2)CC(=O)N3)cc1Cl`, the Potency entry is “inactive”.

For the molecule `CCCN1CN=C(NS(=O)(=O)c2ccc(NC(C)=O)cc2)NC1`, the Potency result is “inactive”.

On to `Cc1nc(NC(=O)C2CCCCC2)sc1C`, for which the Potency was 20 µM (active).

Turning to `CCC(C)[C@@H](N)C(=O)O` (some centres not stated), the Potency entry is “inactive”.

On to `O=C(Cc1nn[nH]n1)NCCC1=CCCCC1`, for which the Potency result was “inactive”.

Take `Cc1ccc(Nc2nnc(SCC(=O)c3cc4ccccc4o3)s2)cc1C`: the Potency was 12.6 µM (active).

On to `COc1ccc(-c2c(C)nn3c(N4CCC(C(=O)NCCC(C)C)CC4)cc(C)nc23)cc1OC`, for which the Potency entry was “inactive”.

`CCCCn1cc(S(=O)(=O)c2ccc(OCC)cc2)c(=O)c2cc(OC)c(OC)cc21`: the Potency entry was “inactive”.

Turning to `COc1ccccc1CNC(=O)CCCn1c(=O)c2ccccc2n(CC(=O)Nc2ccc(C)cc2Cl)c1=O`, the Potency result is “inactive”.

For `COc1ccc(C(=O)NCc2cn3ccccc3n2)cc1`, the Potency entry is “inactive”.

For `CCc1cc(C(c2ccccc2OC)N2CCOCC2)c(NC(=O)c2ccccc2)s1` (configuration not stated), the Potency result was “inactive”.

As for `Cc1cccn2c(=O)c3cc(C(=O)NC(C)c4ccccc4)c(=N)n(CCCO)c3nc12` (configuration not stated), the Potency result is “inactive”.

The values above are taken from PubChem BioAssay AID1458 (National Center for Advancing Translational Sciences (NCATS), 2008).
